From PubChem BioAssay (Tox21) come the findings set out here.

SMILES strings stand for the structures. Records with an inconclusive call do not appear. Where a structure was tested more than once in an assay, its records may differ in their call. Active and inactive are the calls of the source. Unless noted, calls follow the shape of the dose curve; as a rule, active = well fitted curve in the direction sought with a large enough effect in the repeat runs; inconclusive = weak or mixed curves; inactive = no such curve, though single readings can be large; an effect the other way counts as inactive or inconclusive.

The target in test [1] is Progesterone receptor (Homo sapiens) (UniProt P06401). Kind of test: qHTS assay to identify small molecule agonists of the progesterone receptor (PR) signaling pathway (AID 1346784; calls by dose curve; also: nearly all actives have a fitted effect of over 30% in size). The essentials: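 Agonist qHTS: compounds pinned onto 3,000 PR-UAS-bla HEK 293T cells per well in charcoal-stripped serum medium, 16hr at 37C, then beta-lactamase activity measured by LiveBLAzer FRET fluorescence after 2 hours at room temperature.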
Chain of Progesterone receptor (Homo sapiens) (P06401 whole entry, looked up): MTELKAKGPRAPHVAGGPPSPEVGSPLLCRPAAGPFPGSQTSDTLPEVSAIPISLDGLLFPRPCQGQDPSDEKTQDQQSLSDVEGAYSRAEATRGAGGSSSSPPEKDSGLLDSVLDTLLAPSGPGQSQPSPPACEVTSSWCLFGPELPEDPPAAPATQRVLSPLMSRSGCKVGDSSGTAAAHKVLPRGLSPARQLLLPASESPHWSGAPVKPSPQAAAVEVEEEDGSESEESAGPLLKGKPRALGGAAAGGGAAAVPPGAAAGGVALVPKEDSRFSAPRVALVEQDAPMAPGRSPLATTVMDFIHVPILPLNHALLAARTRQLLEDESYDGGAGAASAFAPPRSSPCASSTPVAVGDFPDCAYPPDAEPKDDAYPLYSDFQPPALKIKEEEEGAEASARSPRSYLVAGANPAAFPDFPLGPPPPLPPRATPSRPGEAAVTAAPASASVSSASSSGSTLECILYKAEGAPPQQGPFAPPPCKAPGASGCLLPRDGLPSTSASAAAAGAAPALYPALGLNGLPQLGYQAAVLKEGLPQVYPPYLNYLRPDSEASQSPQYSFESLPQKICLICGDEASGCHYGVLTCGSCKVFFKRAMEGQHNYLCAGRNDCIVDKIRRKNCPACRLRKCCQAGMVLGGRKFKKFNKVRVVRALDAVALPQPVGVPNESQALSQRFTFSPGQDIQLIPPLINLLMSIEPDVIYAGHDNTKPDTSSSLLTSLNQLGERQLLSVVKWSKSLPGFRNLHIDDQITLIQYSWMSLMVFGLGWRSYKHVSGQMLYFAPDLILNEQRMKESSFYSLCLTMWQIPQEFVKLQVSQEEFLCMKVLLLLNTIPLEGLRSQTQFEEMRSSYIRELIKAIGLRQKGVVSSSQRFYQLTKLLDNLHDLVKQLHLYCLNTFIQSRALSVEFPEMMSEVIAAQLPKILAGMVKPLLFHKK
For orientation: In qHTS, concentration-response curves come from the screen itself.

The target is the same in test [2]. Kind of test: qHTS assay to identify small molecule antagonists of the progesterone receptor (PR) signaling pathway (AID 1346795; active = well fitted inhibition curve with a large enough effect in the signal ratio in the repeat runs, not every such curve was filed as active; the % refers to the signal ratio). In short, it runs like this: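 Antagonist mode with agonist R5020 at 1 nM final and 16 hr incubation at 37C. Reporter was beta-lactamase driven by UAS in HEK293T (PR-UAS-bla), 2% charcoal-stripped serum; signal from LiveBLAzer FRET substrate, 2 hr at room temperature.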

A short description of test [3]: qHTS assay to identify small molecule antagonists of the progesterone receptor (PR) signaling pathway - cell viability counter screen (AID 1346798). Also: series mostly up to about 92 µM; nearly all actives have a fitted effect of over 50% in size. In short, it runs like this: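 Cytotoxicity read as CellTiter-Glo luminescence (30 min, room temperature) in the same wells as the beta-lactamase readout. HEK293T PR-UAS-bla cells in charcoal-stripped 2% FBS received compound and R5020, then 16 h at 37C, 5% CO2.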

A short description of test [4]: qHTS assay to identify small molecule antagonists of the TGF-beta/Smad signaling pathway - cell viability counter screen (AID 1346824). Also: nearly all actives have a fitted effect of over 50% in size. The essentials:
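SBE-bla HEK 293T cells were plated overnight at 37 C, then given compounds in DMSO plus TGF-beta1 (added as 0.25 ng/mL solution) for 5 hr. After the bla read, CellTiter-Glo was added to the same wells and luminescence read after 30 min at room temperature.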

Test [5] can be described thus: qHTS assay to identify small molecule agonists of the TGF-beta/Smad signaling pathway - cell viability counter screen (AID 1346829). Also: top concentration of the series differs between compounds; nearly all actives have a fitted effect of over 45% in size. In short, it runs like this:
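Cytotoxicity counter screen: CellTiter-Glo luminescence (30 min, room temperature) measured in the SBE-bla HEK 293T reporter wells after 5 hr compound treatment at 37 C and the 2 hr substrate step.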

Test [6] in a line: qHTS assay to identify small molecule agonists of the TGF-beta/Smad signaling pathway (AID 1346859; active = well fitted activation curve with a large enough effect in the signal ratio in the repeat runs, not every such curve was filed as active; the % refers to the signal ratio; also: series mostly up to about 77 µM). The essentials:
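Fluorescence (ex 405 nm; em 460 and 530 nm) was read 2 h after LiveBLAzer FRET substrate at RT. The preceding compound treatment of overnight-plated SBE-bla HEK293T cells lasted 5 h at 37 C.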

Test [7] concerns the target Thyrotropin-releasing hormone receptor (Homo sapiens) (UniProt P34981). Kind of test: qHTS assay to identify small molecule antagonists of the thyrotropin-releasing hormone receptor (TRHR) signaling pathway (AID 1346877; active = well fitted inhibition curve with a large enough effect in the repeat runs, not every such curve was filed as active; also: series mostly up to about 51 µM). The essentials: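 Intracellular calcium fluorescence, read kinetically every second over 3 min, reports TRH-evoked signalling in HEK293 cells carrying TRHR. Test compounds were added 5 min ahead of a 1 nM TRH challenge.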

Test [8] has the same target. Kind of test: qHTS assay to identify small molecule agonists of the thyrotropin-releasing hormone receptor (TRHR) signaling pathway (AID 1346891; calls by dose curve; also: series mostly up to about 58 µM). The essentials:
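Agonist-mode intracellular calcium readout: kinetic fluorescence over 3 min at 1 s intervals after compound addition to TRHR-HEK293 cells (18 h seeded, 2 h dye-loaded at 37 C). Fifteen concentrations, triplicates.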

The nature of test [9]: Human pregnane X receptor (PXR) small molecule agonists, qHTS cell viability counter screen (AID 1346977). Also: nearly all actives have a fitted effect of over 50% in size. In short, it runs like this:
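Same-well viability read: CellTiter-Fluor added after 23 hr compound exposure, fluorescence measured 1 hr later. Cells were PXR-Luc HepG2 seeded at 2,000/well in 5% charcoal-stripped FBS medium, rested 5 hr before dosing at 37 C.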

Test [10] can be described thus: Caspase-3/7 induction in CHO-K1 cells by small molecules, qHTS cell viability counter screen (AID 1346979). Also: nearly all actives have a fitted effect of over 35% in size. In short, it runs like this:
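Cytotoxicity counter screen: CellTiter-Fluor added to compound-treated wild-type CHO-K1 cells at 16 h (37C, 5% CO2), fluorescence measured 1 h later; same wells as caspase-3/7 measurement.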

Test [11] is described as follows: Caspase-3/7 induction in CHO-K1 cells by small molecules, qHTS assay (AID 1346980). Also: nearly all actives have a fitted effect of over 15% in size. The essentials: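 Wild-type cells were seeded at 1,500 per well and settled 5 hr at 37 C, 5% CO2, then exposed to DMSO-dissolved compounds for 17 hr. Caspase-Glo 3/7 reagent was added, and luminescence was read after 30min at room temperature.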
A short description of test [12]: Caspase-3/7 induction in HepG2 cells by small molecules, qHTS cell viability counter screen (AID 1346981). Also: series mostly up to about 92 µM; nearly all actives have a fitted effect of over 30% in size. The essentials:
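HepG2, WT, 2,000 cells/well; 5 hr pre-incubation 37 C/5% CO2; compound pin-transferred from DMSO; 16 hr exposure; CellTiter-Fluor, 1 hr; fluorescence read.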

Test [13] has as its target Nuclear receptor subfamily 1 group I member 2 (Homo sapiens) (UniProt O75469). Nature of the test: Human pregnane X receptor (PXR) small molecule agonists, qHTS assay (AID 1346982). Also: nearly all actives have a fitted effect of over 35% in size. The essentials:
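Luciferase signal from ONE-Glo (30 min, room temperature) measured activation of hPXR-driven CYP3A4 reporter expression in PXR-Luc HepG2 cells treated with compounds for 24 hr at 37 C.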

The target in test [14] is Cytochrome P450 2D6 (Homo sapiens) (UniProt P10635). Kind of test: Cytochrome P450 Family 2 Subfamily D Member 6 (CYP2D6) small molecule antagonists: luciferase reporter qHTS assay (AID 1671196). Also: nearly all actives have a fitted effect of over 50% in size. Also: potency is read from the fitted curve at half-maximal effect. In short, it runs like this: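 Read-out is luminescence from luciferin formed by CYP2D6 turnover of a proluciferin substrate, recorded as relative luminescence units. Reactions ran 1 h at room temperature after NADPH regeneration solution was added.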
Chain of Cytochrome P450 2D6 (Homo sapiens) (P10635 whole entry, looked up): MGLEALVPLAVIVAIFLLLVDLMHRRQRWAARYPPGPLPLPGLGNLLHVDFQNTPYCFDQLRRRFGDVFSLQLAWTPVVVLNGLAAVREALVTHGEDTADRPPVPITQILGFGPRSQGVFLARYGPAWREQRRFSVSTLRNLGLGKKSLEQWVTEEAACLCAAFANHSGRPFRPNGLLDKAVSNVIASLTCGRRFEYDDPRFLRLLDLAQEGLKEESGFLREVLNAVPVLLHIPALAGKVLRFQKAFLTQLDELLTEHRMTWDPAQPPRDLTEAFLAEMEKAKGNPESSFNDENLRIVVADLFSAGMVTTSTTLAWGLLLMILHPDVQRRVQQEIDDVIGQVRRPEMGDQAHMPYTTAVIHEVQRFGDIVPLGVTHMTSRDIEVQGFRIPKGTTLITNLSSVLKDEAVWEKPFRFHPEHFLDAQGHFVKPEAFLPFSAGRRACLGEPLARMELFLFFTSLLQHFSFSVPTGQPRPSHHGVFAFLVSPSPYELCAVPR
(In general: A reporter such as luciferase makes a cellular process visible.)

Test [15] in a line: qHTS assay to identify small molecule agonists of the progesterone receptor (PR) signaling pathway - cell viability counter screen (AID 1346799; calls by dose curve; also: nearly all actives have a fitted effect of over 45% in size). In short, it runs like this: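 Cytotoxicity measured by CellTiter-Glo luminescence (30 min, RT) in the same wells as the PR beta-lactamase agonist read. Those HEK293T cells had 16 h compound treatment at 37 C in 2% charcoal-stripped FBS medium.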

A short description of test [16]: Caspase-3/7 induction in HepG2 cells by small molecules, qHTS assay (AID 1346978). Also: nearly all actives have a fitted effect of over 15% in size. In short, it runs like this: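 Wild-type HepG2 cells (2,000/well) were settled 5 h at 37 C, 5% CO2, then exposed to compounds in DMSO for 17 h. Caspase-3/7 activity was read by luminescence 30 min after adding Caspase-Glo 3/7 reagent at room temperature.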
Test [17] addresses Nuclear receptor subfamily 1 group I member 2 (Rattus norvegicus) (UniProt Q9R1A7). Kind of test: Rat pregnane X receptor (rPXR) activation by small molecules, qHTS assay (AID 1346983). Also: nearly all actives have a fitted effect of over 20% in size. Particulars: rPXR luciferase reporter cells, One-Glo luminescence, 24 h; stronger effect = higher value. The essentials: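 Cell-based rPXR luciferase reporter assay, 2,000 cells per well, rested 5hr at 37 C before compound addition in DMSO, then 24 hr at 37 C. One-Glo reagent was added and luminescence read after 30 min at room temperature.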

The target of test [18] is Nuclear receptor subfamily 1 group I member 2 (Homo sapiens) (UniProt O75469). Nature of the test: CYP3A4 induction through human pregnane X receptor (PXR) by small molecules, qHTS assay (AID 1346984). Also: nearly all actives have a fitted effect of over 40% in size. In short, it runs like this:
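Luminescence readout: luciferase signal after One-Glo (30 min, room temperature), following 3 h at 37C with 3uM final Luciferin-IPA P450 substrate. Cells were DPX-2 (HepG2, PXR/CYP3A4-luc co-transfected) dosed for 24 h.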

The target is the same in test [19]. Nature of the test: Human pregnane X receptor (PXR) activation by small molecules, qHTS assay (AID 1346985). Also: nearly all actives have a fitted effect of over 40% in size. In short, it runs like this:
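DPX-2 cells (HepG2 co-transfected with a PXR response element and a CYP3A4-promoter luciferase construct) were seeded at 2,000 per well, rested 5 hr at 37C, then exposed to DMSO-dissolved compounds for 24 hr. Activation was read as luciferase luminescence.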
% is scaled to controls: 0 for no effect and ±100 for the full control effect.

Chain of Thyrotropin-releasing hormone receptor (Homo sapiens) (P34981 whole entry, looked up): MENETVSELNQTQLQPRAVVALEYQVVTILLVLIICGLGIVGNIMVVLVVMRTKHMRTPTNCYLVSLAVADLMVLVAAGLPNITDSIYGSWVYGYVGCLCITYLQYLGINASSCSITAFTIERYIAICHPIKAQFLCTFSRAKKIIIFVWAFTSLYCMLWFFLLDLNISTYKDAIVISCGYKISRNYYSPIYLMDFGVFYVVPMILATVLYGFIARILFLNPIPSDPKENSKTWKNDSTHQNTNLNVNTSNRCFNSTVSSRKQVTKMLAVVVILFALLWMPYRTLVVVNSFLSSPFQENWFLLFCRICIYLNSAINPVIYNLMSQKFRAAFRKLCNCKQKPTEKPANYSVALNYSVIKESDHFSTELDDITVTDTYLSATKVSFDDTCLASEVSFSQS
Chain of Nuclear receptor subfamily 1 group I member 2 (Rattus norvegicus) (Q9R1A7 whole entry, looked up): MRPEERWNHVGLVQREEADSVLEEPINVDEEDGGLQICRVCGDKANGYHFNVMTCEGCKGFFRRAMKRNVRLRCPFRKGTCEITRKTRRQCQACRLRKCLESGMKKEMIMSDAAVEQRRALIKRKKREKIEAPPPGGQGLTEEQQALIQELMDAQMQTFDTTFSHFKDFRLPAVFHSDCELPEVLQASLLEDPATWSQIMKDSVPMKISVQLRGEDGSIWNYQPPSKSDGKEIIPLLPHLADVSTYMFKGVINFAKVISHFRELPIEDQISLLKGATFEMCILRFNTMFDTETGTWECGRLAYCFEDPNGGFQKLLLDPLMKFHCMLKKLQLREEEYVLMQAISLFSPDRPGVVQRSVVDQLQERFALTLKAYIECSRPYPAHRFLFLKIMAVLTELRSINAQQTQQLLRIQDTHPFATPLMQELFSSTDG
Chain of Nuclear receptor subfamily 1 group I member 2 (Homo sapiens) (O75469 whole entry, looked up): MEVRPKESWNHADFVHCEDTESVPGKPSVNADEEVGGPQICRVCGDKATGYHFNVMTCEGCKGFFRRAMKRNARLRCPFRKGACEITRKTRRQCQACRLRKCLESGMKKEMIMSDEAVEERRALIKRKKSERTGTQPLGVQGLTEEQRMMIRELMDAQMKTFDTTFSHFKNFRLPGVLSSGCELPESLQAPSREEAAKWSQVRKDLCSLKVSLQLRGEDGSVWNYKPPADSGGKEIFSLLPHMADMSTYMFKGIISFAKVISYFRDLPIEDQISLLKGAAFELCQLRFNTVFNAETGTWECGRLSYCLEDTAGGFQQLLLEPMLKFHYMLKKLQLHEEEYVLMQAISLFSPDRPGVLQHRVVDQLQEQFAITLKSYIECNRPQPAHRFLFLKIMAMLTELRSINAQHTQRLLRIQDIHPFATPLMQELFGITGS

Consider `CCCCCCCCCCCC(=O)OC`, for which the Potency entry in test [1], in [2], in test [9], in [10], in test [12] and in test [13] was “inactive” throughout. Moreover, the Potency entry in test [14] is “inactive”. For the same compound, the compound was called inactive in test [3], in [4], in [5], in test [6], in test [7] and in test [8]. Also, the compound was called inactive in test [11].
Turning to `OCc1ccccc1`, the Potency result in [1], in test [9], in test [16], in [10], in test [12] and in test [18] was “inactive” throughout. For the same compound, the Potency entry in test [14] is “inactive”. Besides, the outcome in test [15], in test [4], in [5], in test [6], in test [7] and in [8] was inactive. Further, the compound was called inactive in test [11] and in test [19]. For the same compound, the max activation in [17] is -0.795% (inactive).
On to `Cc1ccc(C(C)C)c(O)c1`, for which the Potency entry in test [1], in test [2], in test [9], in test [10], in [12] and in [18] was “inactive” each time. The Potency entry in test [14] was “inactive”. Further, the compound was called inactive in test [3], in test [15], in test [4], in test [6], in [8] and in test [11]. For the same compound, the compound was called inactive in test [19]. The max activation in test [17] is -2.47% (inactive).
With `CCNc1cccc(C)c1`, the Potency result in test [1], in [9], in test [16], in test [10], in [12] and in test [14] was “inactive” each time. The result in test [15], in test [4], in [6] and in test [11] was inactive.
Consider `COC(=O)c1cccnc1`, for which the Potency entry in [1], in [2], in test [9], in test [10], in [12] and in test [18] was “inactive” in each case. Besides, the Potency result in [14] is “inactive”. The compound was called inactive in test [15], in test [4], in test [5], in test [6], in test [11] and in [19]. Further, the max activation in test [17] was -1.84% (inactive).
As to `CCNC(=S)NCC`, the Potency result in [1], in test [2], in test [9], in [10], in test [12] and in [14] was “inactive” throughout. Moreover, the call in [15], in test [4], in test [5], in [6], in [7] and in test [8] was inactive. Also, the call in [11] was inactive.
As for `CCCCCCCCCCCCCCCCO`, the Potency result in test [1], in test [9], in test [10], in test [12], in test [13] and in test [18] was “inactive” throughout. Moreover, the Potency entry in [14] is “inactive”. The compound was classed as inactive in test [3], in [15], in test [4], in test [6], in test [7] and in [8]. Also, the compound was called inactive in [11] and in test [19]. Besides, in [17], the max activation was -1.74% (inactive).
Turning to `O=C(O)Cn1c(=O)n(Cc2ccc(Br)cc2F)c(=O)c2ccc(Cl)cc21`, the Potency result in test [1], in test [2], in test [9] and in test [14] was “inactive” each time. Moreover, the call in [15], in [4], in [6], in [7], in test [8] and in test [11] was inactive.
As for `O=C(OCC1CCC2OC2C1)C1CCC2OC2C1` (stereo not given), the Potency entry in test [1], in test [2], in test [9], in [16], in test [10] and in [12] was “inactive” throughout. In addition, the Potency entry in test [13] was “inactive”. The compound was called inactive in [3], in [4], in [6] and in test [11]. Besides, the Potency in test [14] is 16.6 µM (active) and inactive.
Consider `CCOC(=O)c1ccc(N)cc1`, for which the Potency entry in test [1], in [9], in test [16], in [10], in test [12] and in [18] was “inactive” in each case. Besides, the Potency entry in [14] was “inactive”. Further, the compound was classed as inactive in test [15], in [4], in test [5], in test [6], in test [8] and in [11]. Moreover, the outcome in test [19] was inactive. Also, the max activation in [17] was -0.927% (inactive).
